Measurements: PubChem BioAssay (NCATS)
Records with an inconclusive call do not appear. The source made the active and inactive calls. Unless noted, the call rests on the fitted dose curve; in most records, active means well fitted curve in either direction with a large enough effect (not every such curve was filed as active); inconclusive means small, poorly fitted or top-dose-only effect, or another doubt; inactive means flat fitted curve, though single readings scatter.

Legend:
[1] = biological target: Lysosomal acid glucosylceramidase (Homo sapiens) (UniProt P04062); test: Glucocerebrosidase-p2 (AID 348; in the data active means potency below about 10 µM; further: potency means the concentration at half of the fitted maximal effect); conditions: purified GBA, blue fluorogenic substrate, 40 min
How it was run: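 Normal human glucocerebrosidase (0.2 nM) with blue fluorogenic substrate (80 uM final) in citrate/phosphate pH 5.9 with 10mM sodium taurocholate, 0.01% tween-20; 40 min RT, NaOH/glycine stop; fluorescence Ex 365/Em 440; AC50 from a titration from 0.6 nM upwards.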

[2] = AP1 Signaling Pathway (AID 357); conditions: ME-180 AP-1-bla reporter, EGF-induced, beta-lactamase ratio, 5 h; at 7.69 µM (top of the series) unless noted;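 further: ME-180 reporter cells stimulated with EGF at its EC50 level; on the % scale 0 is the no-effect control and ±100 the full control effect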
How it was run: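 A ratiometric CCF4 readout (405 nm excitation; 460 and 530 nm emission) quantified AP-1-driven beta-lactamase in ME-180 cells after 5 h with compound and EC50 EGF; AC50 values were derived for activators and inhibitors.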

[3] = biological target: Cytochrome P450 1A2 (Homo sapiens) (UniProt P05177); test: p450-cyp1a2 (AID 410; calls by dose curve; further: potency means the concentration at half of the fitted maximal effect;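 on activity change, negative = inhibition: -100% = full effect of reference inhibitor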); conditions: recombinant CYP1A2, luciferin-ME demethylation, luminescence; series mostly up to 57 µM
How it was run: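 O-Demethylation of luciferin 6' methyl ether by human CYP1A2 is monitored as luciferase luminescence. Substrate sits at Km (100uM); enzyme is 20nM. Values are scaled to 57 uM furafylline as maximal inhibition.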

[4] = NFAT Signaling Pathway (AID 444); conditions: Jurkat NFAT-bla M1, carbachol, beta-lactamase ratio, 5 h; at 7.69 µM (top of the series) unless noted;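 further: carbachol stimulus at about its EC50 of 1 µM final; on the % scale 0 is the no-effect control and ±100 the full control effect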
How it was run: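 Read-out: CCF4 FRET ratio (460 nm/530 nm) after 1 h RT dye loading, used for %activity and AC50 from titration series. Cells: Jurkat NFAT-β-lactamase/M1 line, treated with compound plus 1 uM carbachol for 5 h, 37 °C.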

[5] = Stat Signaling Pathway (AID 446); conditions: ME-180 (cervical carcinoma) SIE beta-lactamase reporter, IL-6 stimulated, 5 h; at 7.69 µM (top of the series) unless noted;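 further: ME-180 cervical cancer cells given 40 pM IL-6 alongside compound; SIE-controlled beta-lactamase reporter measured as 460/530 nm FRET emission ratio; on the % scale 0 is the no-effect control and ±100 the full control effect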
How it was run: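 Overnight-plated ME-180 cells bearing a STAT Inducible Element beta-lactamase reporter; 5 h co-exposure to compound and 40 pM IL-6; values normalized to 300 pM IL-6 and 125 nM JAK inhibitor controls.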

[6] = biological target: Glucocorticoid receptor (Homo sapiens) (UniProt P04150); test: GR-EFC Redistribution (AID 451; calls by dose curve; further: potency means the concentration at half of the fitted maximal effect); conditions: CHO-K1 GR-EFC translocation, beta-gal luminescence, 2 h
How it was run: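 Translocation of GR-ED fusion to nuclear EA restores b-gal, read by luminescence after 1 h room-temperature detection. Engineered CHO-K1 biosensor cells, 1,000/well, exposed 2 h at 37 C to titrations up to 46 uM final.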

[7] = biological target: Mitogen-activated protein kinase 10 (Mus musculus) (UniProt Q61831); test: JNK3 AlphaScreen Assay (AID 530); conditions: JNK3 lysate, c-Jun phosphorylation; series mostly up to 57.1 µM;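 further: kinase came from lysate of stimulated human HepG2 cells; signal reports phosphorylation of biotinylated GST-cJun 1-79 at Ser73 with 10 µM ATP; on the % scale 0 is the no-effect control and ±100 the full control effect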
How it was run: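 qHTS titrations with 15 min compound pre-incubation before adding ATP (10 uM final). Read-out: AlphaScreen of Ser73-phosphorylated biotin-GST-cJun using HepG2 lysate JNK3 activated by IL-1β and TNFα.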

[8] = biological target: 3',5'-cyclic-AMP phosphodiesterase 4B (Homo sapiens) (UniProt Q07343); test: qHTS Assay for Inhibitors of PDE-IV (AID 607; active means well fitted activation curve with a large enough effect in the main read-out, with a control signal flat, not every such curve was filed as active; further: % of control where 0% means no effect); conditions: HEK293 ACTOne CNG channel cells, membrane potential fluorescence; series mostly up to 22.9 µM
How it was run: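 Live HEK293 cells with a modified cyclic nucleotide-gated (CNG) channel report intracellular cAMP via membrane-potential dye fluorescence (ex 535/em 590 nm). Endogenous PDE-IV was targeted. Compounds were tested at up to 22.9 uM final; RO 20-1724 100 uM served as control.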

[9] = biological target: Cytochrome P450 3A4 (Homo sapiens) (UniProt P08684); test: qHTS Assay for Activators of Cytochrome P450 3A4 (AID 885; active means well fitted curve in the direction sought with a large enough effect; an effect the other way counts as inactive or inconclusive; further: nearly all actives have a fitted effect of over 65% in size; further: potency means the concentration at half of the fitted maximal effect); conditions: recombinant CYP3A4, Luciferin-PPXE luminescence, 60 min; series mostly up to 57.1 µM
How it was run: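 Using 20nM recombinant human CYP3A4 in potassium phosphate (200mM), substrate Luciferin-PPXE at 25uM, luminescent luciferin detection followed a 60-min RT NADPH reaction; data scaled to 57 uM ketoconazole.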

[10] = qHTS Assay for Lipid Storage Modulators (AID 1519; calls by dose curve); conditions: Drosophila S3 cells, BODIPY lipid droplet/cell ratio, laser cytometry, cells loaded with oleic acid; for activity change, negative = inhibition: at 57.5 µM (top of the series)
How it was run: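 Cells seeded at 5,000 per well were treated with compounds over a concentration series and loaded with oleic acid (400 uM, as added). Lipid droplet fluorescence (488 nm excitation, 500-530 nm channel) was read by laser-scanning cytometry and normalized to 20 uM Triacsin C.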

[11] = Primary qHTS for small molecule stabilizers of the endoplasmic reticulum resident proteome: Secreted ER Calcium Modulated Protein (SERCaMP) assay (AID 1508630; active means well fitted curve in the direction sought with a large enough effect; an effect the other way counts as inactive or inconclusive; further: on the % scale 0 is the no-effect control and ±100 the full control effect); conditions: SH-SY5Y GLuc-SERCaMP (Gaussia luciferase released on ER calcium loss) secretion, thapsigargin, luminescence; series mostly up to 38.4 µM
How it was run: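 The SH-SY5Y reporter protocol was run at 3 concentrations up to 38.3 uM (primary) or 11 concentrations (follow-up): 16 h compound, 100 nM thapsigargin for 4 h, then extracellular luciferase luminescence.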

[12] = measured here: cell count channel max response
[13] = measured here: lipid channel max response

Sequence of Lysosomal acid glucosylceramidase (Homo sapiens) (P04062 whole entry, looked up): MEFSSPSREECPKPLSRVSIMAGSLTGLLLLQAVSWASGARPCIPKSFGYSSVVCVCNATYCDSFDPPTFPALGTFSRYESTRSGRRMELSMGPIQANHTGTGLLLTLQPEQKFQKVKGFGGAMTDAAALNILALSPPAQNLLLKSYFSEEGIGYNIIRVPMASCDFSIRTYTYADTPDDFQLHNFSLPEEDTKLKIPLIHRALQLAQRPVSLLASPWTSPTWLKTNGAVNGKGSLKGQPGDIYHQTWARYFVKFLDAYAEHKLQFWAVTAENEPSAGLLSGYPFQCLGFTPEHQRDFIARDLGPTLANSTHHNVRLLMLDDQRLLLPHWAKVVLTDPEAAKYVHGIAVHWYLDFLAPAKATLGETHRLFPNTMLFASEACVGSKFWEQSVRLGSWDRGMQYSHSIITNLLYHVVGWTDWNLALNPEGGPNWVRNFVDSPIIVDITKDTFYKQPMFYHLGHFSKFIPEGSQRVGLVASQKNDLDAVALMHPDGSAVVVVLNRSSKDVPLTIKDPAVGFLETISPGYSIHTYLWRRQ
Sequence of Cytochrome P450 1A2 (Homo sapiens) (P05177 whole entry, looked up): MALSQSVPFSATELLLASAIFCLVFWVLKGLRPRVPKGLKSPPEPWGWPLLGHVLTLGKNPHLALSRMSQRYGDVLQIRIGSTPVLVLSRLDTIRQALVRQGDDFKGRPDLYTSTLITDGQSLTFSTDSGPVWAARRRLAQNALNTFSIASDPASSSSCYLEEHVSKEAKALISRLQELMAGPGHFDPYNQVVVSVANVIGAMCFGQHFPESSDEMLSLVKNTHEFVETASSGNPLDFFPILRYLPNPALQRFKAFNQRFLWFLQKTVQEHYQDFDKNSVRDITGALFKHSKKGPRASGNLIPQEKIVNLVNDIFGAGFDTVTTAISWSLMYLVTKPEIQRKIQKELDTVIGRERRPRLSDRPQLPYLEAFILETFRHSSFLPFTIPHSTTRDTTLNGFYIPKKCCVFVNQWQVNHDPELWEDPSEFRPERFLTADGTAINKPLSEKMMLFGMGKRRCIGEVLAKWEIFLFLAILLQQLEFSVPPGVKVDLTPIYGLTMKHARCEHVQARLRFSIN
Sequence of Glucocorticoid receptor (Homo sapiens) (P04150 whole entry, looked up, the tested form may be a part): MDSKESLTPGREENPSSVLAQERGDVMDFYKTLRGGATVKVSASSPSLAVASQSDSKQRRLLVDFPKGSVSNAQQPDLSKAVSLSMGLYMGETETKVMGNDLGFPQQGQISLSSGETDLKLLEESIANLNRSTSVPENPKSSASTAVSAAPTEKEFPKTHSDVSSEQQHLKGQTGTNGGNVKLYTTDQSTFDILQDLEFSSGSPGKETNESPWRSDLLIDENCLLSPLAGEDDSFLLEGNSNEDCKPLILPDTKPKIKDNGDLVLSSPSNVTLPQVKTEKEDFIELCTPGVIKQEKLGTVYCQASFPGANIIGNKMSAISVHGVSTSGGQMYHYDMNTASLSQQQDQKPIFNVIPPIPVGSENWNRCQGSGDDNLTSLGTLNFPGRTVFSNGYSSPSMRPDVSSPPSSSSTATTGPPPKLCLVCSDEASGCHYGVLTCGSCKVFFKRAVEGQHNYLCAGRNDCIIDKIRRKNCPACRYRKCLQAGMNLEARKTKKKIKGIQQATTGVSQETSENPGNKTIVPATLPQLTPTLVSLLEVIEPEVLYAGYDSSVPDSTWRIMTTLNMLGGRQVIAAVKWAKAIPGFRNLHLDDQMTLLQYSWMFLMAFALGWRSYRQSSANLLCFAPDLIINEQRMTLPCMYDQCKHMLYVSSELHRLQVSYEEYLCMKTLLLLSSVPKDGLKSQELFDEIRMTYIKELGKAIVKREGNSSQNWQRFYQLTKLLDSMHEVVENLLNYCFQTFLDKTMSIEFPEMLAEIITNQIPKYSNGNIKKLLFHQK
Sequence of Cytochrome P450 3A4 (Homo sapiens) (P08684 whole entry, looked up): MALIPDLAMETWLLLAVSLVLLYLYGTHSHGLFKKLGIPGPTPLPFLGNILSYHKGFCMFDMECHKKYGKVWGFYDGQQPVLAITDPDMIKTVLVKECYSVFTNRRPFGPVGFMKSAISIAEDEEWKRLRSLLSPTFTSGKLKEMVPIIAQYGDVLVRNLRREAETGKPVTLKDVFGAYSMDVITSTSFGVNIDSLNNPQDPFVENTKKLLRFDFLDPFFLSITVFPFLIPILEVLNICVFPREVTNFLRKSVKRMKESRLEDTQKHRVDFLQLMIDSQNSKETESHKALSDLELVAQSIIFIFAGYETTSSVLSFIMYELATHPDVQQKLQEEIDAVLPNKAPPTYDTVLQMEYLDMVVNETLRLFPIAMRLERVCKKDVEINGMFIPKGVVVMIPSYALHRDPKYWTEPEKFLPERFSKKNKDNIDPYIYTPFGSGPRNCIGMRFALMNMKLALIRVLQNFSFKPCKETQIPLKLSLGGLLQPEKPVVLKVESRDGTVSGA
Sequence of 3',5'-cyclic-AMP phosphodiesterase 4B (Homo sapiens) (Q07343 whole entry, looked up): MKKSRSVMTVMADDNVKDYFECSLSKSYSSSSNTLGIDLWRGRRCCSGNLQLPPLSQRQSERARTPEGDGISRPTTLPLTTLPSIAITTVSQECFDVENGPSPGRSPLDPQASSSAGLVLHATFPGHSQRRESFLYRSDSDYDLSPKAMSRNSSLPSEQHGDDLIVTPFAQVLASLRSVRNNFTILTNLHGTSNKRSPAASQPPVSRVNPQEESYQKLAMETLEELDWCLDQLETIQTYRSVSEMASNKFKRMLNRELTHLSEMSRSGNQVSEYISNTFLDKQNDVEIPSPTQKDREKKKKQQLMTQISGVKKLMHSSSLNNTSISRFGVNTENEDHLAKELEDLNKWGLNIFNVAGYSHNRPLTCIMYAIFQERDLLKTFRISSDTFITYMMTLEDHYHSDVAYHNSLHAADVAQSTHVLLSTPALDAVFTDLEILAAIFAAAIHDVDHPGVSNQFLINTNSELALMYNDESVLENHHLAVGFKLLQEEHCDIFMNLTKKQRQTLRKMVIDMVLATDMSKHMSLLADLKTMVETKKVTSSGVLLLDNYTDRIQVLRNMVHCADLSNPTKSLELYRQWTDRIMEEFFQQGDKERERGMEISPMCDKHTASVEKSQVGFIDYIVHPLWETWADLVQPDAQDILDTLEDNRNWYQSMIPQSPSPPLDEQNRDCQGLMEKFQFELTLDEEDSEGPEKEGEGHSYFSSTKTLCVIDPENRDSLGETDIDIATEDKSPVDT

COC(=O)N1CCC[C@@]2(CCN(C(=O)Nc3cccc(F)c3)C2)C1
28.7%: max response [10, 13]
20.5%: max response [10, 12]
active: Potency [3] 15.8 µM
inactive: Potency [1] > 11.4 µM | activity change, negative = inhibition [2] -17.4% | activity change, negative = inhibition [4] -2.35% | activity, negative = inhibition [5] 1.62% | Potency [6] > 46 µM | outcome [7] | Potency [8] | Potency [9] | activity change, negative = inhibition [10] 5.97% | Potency [11]

CS(=O)(=O)N1CCC2(CC1)CN(C(=O)Nc1cccc(C#N)c1)C2
4.56%: max response [10, 12]
inactive: Potency [1] > 11.4 µM | activity change, negative = inhibition [2] -6.48% | Potency [3] | activity change, negative = inhibition [4] 14.4% | activity, negative = inhibition [5] -5.8% | Potency [6] > 46 µM | outcome [7] | Potency [8] | Potency [9] | activity change, negative = inhibition [10] 1.36% | Potency [11]
8.61%: max response [10, 13]

COC(=O)N1CCC2(CCCN(C(=O)Nc3cccc(F)c3)C2)CC1
-0.146%: max response [10, 12]
-17.1%: max response [10, 13]
inactive: Potency [1] > 11.4 µM | activity change, negative = inhibition [2] -3.15% | Potency [3] | activity change, negative = inhibition [4] -20.9% | activity, negative = inhibition [5] -5.21% | Potency [6] > 46 µM | outcome [7] | Potency [8] | Potency [9] | activity change, negative = inhibition [10] -17.4% | Potency [11]

O=C(c1csnn1)N1CCC2(CC1)CN(C(c1ccccc1)c1ccccc1)C2
active: Potency [9] 10 µM
24.2%: max response [10, 13]
inactive: Potency [1] > 11.4 µM | activity change, negative = inhibition [2] 3.92% | Potency [3] | activity change, negative = inhibition [4] -2.37% | activity, negative = inhibition [5] -0.642% | Potency [6] > 46 µM | outcome [7] | Potency [8] | activity change, negative = inhibition [10] 3.78% | Potency [11]
18.7%: max response [10, 12]

O=C(c1ccco1)N1CCC2(CCCN(C(c3ccccc3)c3ccccc3)C2)CC1
13.5%: max response [10, 13]
active: Potency [3] 15.8 µM | activity change, negative = inhibition [4] -80.8%
inactive: Potency [1] > 11.4 µM | activity change, negative = inhibition [2] 26.1% | activity, negative = inhibition [5] 19.8% | Potency [6] > 46 µM | outcome [7] | Potency [8] | Potency [9] | activity change, negative = inhibition [10] 2.05% | Potency [11]
10.3%: max response [10, 12]

Cc1noc(C)c1C(=O)N1CCC2(CCCN(Cc3nccs3)C2)CC1
14.6%: max response [10, 12]
22.3%: max response [10, 13]
inactive: Potency [1] > 11.4 µM | activity change, negative = inhibition [2] -7.07% | Potency [3] | activity change, negative = inhibition [4] -16.6% | activity, negative = inhibition [5] -1.5% | Potency [6] > 46 µM | outcome [7] | Potency [8] | Potency [9] | activity change, negative = inhibition [10] 5.37% | Potency [11]

COc1ccc(NC(=O)N2CCC3(CC2)CCN(C(=O)c2csnn2)CC3)cc1
inactive: Potency [1] > 11.4 µM | activity change, negative = inhibition [2] -4.35% | activity change, negative = inhibition [4] 3.59% | activity, negative = inhibition [5] -12% | Potency [6] > 46 µM | outcome [7] | Potency [8] | Potency [9] | activity change, negative = inhibition [10] 8.17% | Potency [11]
active: Potency [3] 6.31 µM
17.2%: max response [10, 12]
29.5%: max response [10, 13]

CC(C)NC(=O)N1CCC2(CC1)CCN(C(=O)c1ccncc1)CC2
inactive: Potency [1] > 11.4 µM | activity change, negative = inhibition [2] -7.19% | Potency [3] | activity change, negative = inhibition [4] 1.59% | activity, negative = inhibition [5] -8.96% | Potency [6] > 46 µM | outcome [7] | Potency [8] | Potency [9] | activity change, negative = inhibition [10] -0.818% | Potency [11]
9.1%: max response [10, 12]
9.91%: max response [10, 13]

COCC(=O)N1CCC2(CC1)CCN(C(c1ccccc1)c1ccccc1)CC2
inactive: Potency [1] > 11.4 µM | activity change, negative = inhibition [2] -2.73% | Potency [3] | activity change, negative = inhibition [4] -16.3% | activity, negative = inhibition [5] 1.17% | Potency [6] > 46 µM | outcome [7] | Potency [8] | activity change, negative = inhibition [10] 1.77% | Potency [11]
1.52%: max response [10, 12]
5.9%: max response [10, 13]
active: Potency [9] 25.1 µM

O=C(Nc1ccccc1)N1CC2(CCN(C(=O)c3ccncc3)CC2)C1
inactive: Potency [1] > 11.4 µM | activity change, negative = inhibition [2] 12.1% | activity change, negative = inhibition [4] 7.64% | activity, negative = inhibition [5] -1.5% | Potency [6] > 46 µM | outcome [7] | Potency [8] | Potency [9] | activity change, negative = inhibition [10] 3.73% | Potency [11]
-2.29%: max response [10, 13]
active: Potency [3] 10 µM
-8.48%: max response [10, 12]

N#Cc1cccc(NC(=O)N2CC[C@@]3(CCCNC3)C2)c1
-1.99%: max response [10, 13]
-6.65%: max response [10, 12]
inactive: Potency [1] > 11.4 µM | activity change, negative = inhibition [2] 9.42% | Potency [3] | activity change, negative = inhibition [4] 9.18% | activity, negative = inhibition [5] -4.17% | Potency [6] > 46 µM | outcome [7] | Potency [8] | Potency [9] | activity change, negative = inhibition [10] 1.94% | Potency [11]

CS(=O)(=O)N1CCC[C@@]2(CCN(C(=O)Nc3cccc(F)c3)C2)C1
1.7%: max response [10, 12]
6.37%: max response [10, 13]
inactive: Potency [1] > 11.4 µM | activity change, negative = inhibition [2] -7.6% | Potency [3] | activity change, negative = inhibition [4] 16.7% | activity, negative = inhibition [5] -3.89% | Potency [6] > 46 µM | outcome [7] | Potency [8] | Potency [9] | activity change, negative = inhibition [10] 1.83% | Potency [11]

COc1ccc(NC(=O)N2CCCC3(CCN(C(=O)c4c(C)noc4C)CC3)C2)cc1
inactive: Potency [1] > 11.4 µM | activity change, negative = inhibition [2] -6.4% | Potency [3] | activity change, negative = inhibition [4] 7.7% | activity, negative = inhibition [5] -0.272% | Potency [6] > 46 µM | outcome [7] | Potency [8] | Potency [9] | activity change, negative = inhibition [10] 3.9% | Potency [11]
18.8%: max response [10, 13]
14.4%: max response [10, 12]
